Assay results taken from PubChem BioAssay AID1159580 (chemical genetic matrix, 2015).
Hit rate of the full screen: of about 5,500 compounds, about 2,000 (36%) were called active. Not shown: some 18% with an inconclusive outcome. Cut-off read from the data, not from the text of the source: active = normalized growth mostly below about 0.91 (no sharp cut-off); inconclusive = no clear call, values can overlap the other calls; inactive = mostly above about 0.92. Some of the results follow.

Test: chemical genetic growth profiling, strain panel (AID 1159580);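 note: tested at 20 µM; growth read once vehicle control cultures reached saturation at 30 °C; 1 = growth at the plate median or of vehicle wells; lower values mean less growth of the strain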
Details: growth OD

Measured: normalized growth

COc1cc2occ(-c3ccccc3)c(=O)c2c(OC)c1C
inactive: S. cerevisiae deletion strains, locus YJR043C, strain POL32, stronger effect = lower value 0.937 | S. cerevisiae deletion strains, locus YJR075W, strain HOC1, stronger effect = lower value 0.908 | S. cerevisiae deletion strains, locus YKL009W, strain mrt4, stronger effect = lower value 0.941 | S. cerevisiae deletion strains, locus YKL068W, stronger effect = lower value 0.965 | S. cerevisiae deletion strains, locus YKL085W, strain MDH1 (second series), stronger effect = lower value 0.952 | S. cerevisiae deletion strains, locus YKL085W, strain MDH1, stronger effect = lower value 0.952 | S. cerevisiae deletion strains, locus YKL160W, strain elf1, stronger effect = lower value 0.969 | S. cerevisiae deletion strains, locus YKL190W, strain CNB1, stronger effect = lower value 0.961 | S. cerevisiae deletion strains, locus YKR026C, strain gcn3, stronger effect = lower value 0.973 | S. cerevisiae deletion strains, locus YKR091W, strain srl3, stronger effect = lower value 0.976 | S. cerevisiae deletion strains, locus YLL001W, strain dnm1, stronger effect = lower value 0.98 | S. cerevisiae deletion strains, locus YLL026W, stronger effect = lower value 0.971 | S. cerevisiae deletion strains, locus YLL041C, strain sdh2, stronger effect = lower value 0.976 | S. cerevisiae deletion strains, locus YLR027C, strain aat2, stronger effect = lower value 0.979 | S. cerevisiae deletion strains, locus YLR039C, strain RIC1, stronger effect = lower value 0.763 | S. cerevisiae deletion strains, locus YLR058C, strain SHM2, stronger effect = lower value 0.951 | S. cerevisiae deletion strains, locus YLR102C, strain apc9, stronger effect = lower value 0.96 | S. cerevisiae deletion strains, locus YLR221C, strain rsa3, stronger effect = lower value 0.979 | S. cerevisiae deletion strains, locus YLR258W, strain gsy2, stronger effect = lower value 0.97 | S. cerevisiae deletion strains, locus YLR262C, strain YPT6, stronger effect = lower value 0.725 | S. cerevisiae deletion strains, locus YLR320W, strain mms22, stronger effect = lower value 0.902 | S. cerevisiae deletion strains, locus YLR330W, strain CHS5, stronger effect = lower value 0.957 | S. cerevisiae deletion strains, locus YLR342W, strain FKS1, stronger effect = lower value 0.968 | S. cerevisiae deletion strains, locus YLR357W, strain rsc2, stronger effect = lower value 0.97 | S. cerevisiae deletion strains, locus YLR370C, strain arc18, stronger effect = lower value 0.962 | S. cerevisiae deletion strains, locus YLR371W, strain rom2, stronger effect = lower value 0.923 | S. cerevisiae deletion strains, locus YLR384C, strain iki3, stronger effect = lower value 0.976 | S. cerevisiae deletion strains, locus YML016C, strain PPZ1, stronger effect = lower value 0.956 | S. cerevisiae deletion strains, locus YML120C, strain ndi1, stronger effect = lower value 0.951 | S. cerevisiae deletion strains, locus YML124C, strain tub3, stronger effect = lower value 0.942 | S. cerevisiae deletion strains, locus YMR058W, strain fet3, stronger effect = lower value 0.97 | S. cerevisiae deletion strains, locus YMR078C, strain ctf18, stronger effect = lower value 0.927 | S. cerevisiae deletion strains, locus YMR125W, strain sto1, stronger effect = lower value 1 | S. cerevisiae deletion strains, locus YMR129W, stronger effect = lower value 0.981 | S. cerevisiae deletion strains, locus YMR205C, strain PFK2, stronger effect = lower value 0.932 | S. cerevisiae deletion strains, locus YMR231W, strain pep5, stronger effect = lower value 0.998 | S. cerevisiae deletion strains, locus YMR263W, strain SAP30, stronger effect = lower value 0.926 | S. cerevisiae deletion strains, locus YMR307W, strain GAS1, stronger effect = lower value 0.665 | S. cerevisiae deletion strains, locus YNL067W, strain RPL9B, stronger effect = lower value 0.95 | S. cerevisiae deletion strains, locus YNL128W, strain TEP1, stronger effect = lower value 0.963 | S. cerevisiae deletion strains, locus YNL153C, strain GIM3, stronger effect = lower value 0.991 | S. cerevisiae deletion strains, locus YNL209W, strain ssb2, stronger effect = lower value 0.988 | S. cerevisiae deletion strains, locus YNL233W, strain BNI4, stronger effect = lower value 0.908 | S. cerevisiae deletion strains, locus YNL248C, strain rpa49, stronger effect = lower value 0.98 | S. cerevisiae deletion strains, locus YNL250W, strain rad50, stronger effect = lower value 0.956 | S. cerevisiae deletion strains, locus YNL271C, strain bni1, stronger effect = lower value 0.937 | S. cerevisiae deletion strains, locus YNL298W, strain CLA4, stronger effect = lower value 0.946 | S. cerevisiae deletion strains, locus YNL322C, strain KRE1 (second series), stronger effect = lower value 0.991 | S. cerevisiae deletion strains, locus YNL322C, strain KRE1, stronger effect = lower value 0.965 | S. cerevisiae deletion strains, locus YNR049C, strain mso1, stronger effect = lower value 0.985 | S. cerevisiae deletion strains, locus YNR052C, strain pop2, stronger effect = lower value 0.933 | S. cerevisiae deletion strains, locus YOL006C, strain TOP1, stronger effect = lower value 0.787 | S. cerevisiae deletion strains, locus YOL012C, strain htz1 0.865 | S. cerevisiae deletion strains, locus YOR001W, strain rrp6, stronger effect = lower value 1 | S. cerevisiae deletion strains, locus YOR061W, strain CKA2, stronger effect = lower value 0.96 | S. cerevisiae deletion strains, locus YOR069W, strain VPS5, stronger effect = lower value 0.968 | S. cerevisiae deletion strains, locus YOR070C, strain gyp1, stronger effect = lower value 0.982 | S. cerevisiae deletion strains, locus YOR080W, strain dia2, stronger effect = lower value 1 | S. cerevisiae deletion strains, locus YOR083W, strain WHI5, stronger effect = lower value 0.965 | S. cerevisiae deletion strains, locus YOR106W, strain vam3, stronger effect = lower value 0.953 | S. cerevisiae deletion strains, locus YOR136W, strain idh2, stronger effect = lower value 0.952 | S. cerevisiae deletion strains, locus YOR144C, strain elg1, stronger effect = lower value 0.946 | S. cerevisiae deletion strains, locus YOR265W, strain rbl2, stronger effect = lower value 0.962 | S. cerevisiae deletion strains, locus YOR270C, strain vph1, stronger effect = lower value 0.801 | S. cerevisiae deletion strains, locus YOR290C, strain snf2, stronger effect = lower value 0.919 | S. cerevisiae deletion strains, locus YOR316C, strain cot1, stronger effect = lower value 0.937 | S. cerevisiae deletion strains, locus YPL051W, strain arl3, stronger effect = lower value 0.942 | S. cerevisiae deletion strains, locus YPL055C, strain LGE1, stronger effect = lower value 0.888 | S. cerevisiae deletion strains, locus YPL078C, strain atp4, stronger effect = lower value 0.956 | S. cerevisiae deletion strains, locus YPL106C, strain sse1, stronger effect = lower value 0.993 | S. cerevisiae deletion strains, locus YPL240C, strain hsp82, stronger effect = lower value 0.969 | S. cerevisiae deletion strains, locus YPL241C, strain CIN2, stronger effect = lower value 0.959 | S. cerevisiae deletion strains, locus YPR119W, strain clb2, stronger effect = lower value 0.959 | S. cerevisiae deletion strains, locus YPR141C, strain kar3, stronger effect = lower value 0.944 | S. cerevisiae deletion strains, locus YPR163C, strain tif3, stronger effect = lower value 0.937 | S. cerevisiae deletion strains, locus YPR167C, strain met16, stronger effect = lower value 0.942 | S. cerevisiae deletion strains, strain wtn01, stronger effect = lower value 0.916 | S. cerevisiae strains, strain wild type, stronger effect = lower value 0.928
active: S. cerevisiae deletion strains, locus YKR001C, strain vps1, stronger effect = lower value 0.855 | S. cerevisiae deletion strains, locus YLR262C, strain YPT6 (second series), stronger effect = lower value 0.766 | S. cerevisiae deletion strains, locus YLR268W, strain sec22, stronger effect = lower value 0.873 | S. cerevisiae deletion strains, locus YLR342W, strain FKS1 (second series), stronger effect = lower value 0.714 | S. cerevisiae deletion strains, locus YLR418C, strain cdc73, stronger effect = lower value 0.788 | S. cerevisiae deletion strains, locus YML032C, strain rad52, stronger effect = lower value 0.898 | S. cerevisiae deletion strains, locus YMR223W, strain ubp8, stronger effect = lower value 0.885 | S. cerevisiae deletion strains, locus YNL071W, strain lat1, stronger effect = lower value 0.819 | S. cerevisiae deletion strains, locus YNL307C, strain MCK1, stronger effect = lower value 0.664 | S. cerevisiae deletion strains, locus YOL147C, strain pex11, stronger effect = lower value 0.923 | S. cerevisiae deletion strains, locus YOR184W, strain ser1, stronger effect = lower value 0.742
